EP2 antag: human EP2 receptor antagonists, primary screen, TR-FRET cAMP, C6 glioma cells | C6 glioma cells expressing human EP2; cells stimulated with saturating PGE2 | inhibition, % at 25 µM | actives 0.52% (n = 260,000) | AID 1422, 2008;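 active = percent inhibition above 40 after rounding to a whole number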;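 note: rat C6 glioma host cells with rolipram phosphodiesterase inhibitor present; the protocol text gives 20 µM as final concentration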
Target sequence (P43116 whole entry, looked up): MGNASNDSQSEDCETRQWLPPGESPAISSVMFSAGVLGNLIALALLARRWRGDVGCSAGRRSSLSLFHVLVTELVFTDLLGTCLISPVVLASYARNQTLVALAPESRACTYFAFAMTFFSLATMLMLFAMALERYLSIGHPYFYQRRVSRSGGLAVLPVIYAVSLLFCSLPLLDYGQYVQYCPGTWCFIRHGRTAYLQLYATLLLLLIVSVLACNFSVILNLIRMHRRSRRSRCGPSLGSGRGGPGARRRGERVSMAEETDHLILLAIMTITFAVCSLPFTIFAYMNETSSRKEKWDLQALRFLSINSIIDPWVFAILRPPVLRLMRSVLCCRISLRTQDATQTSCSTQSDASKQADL
Pf gametocyte: late stage P. falciparum gametocyte viability inhibitors, primary screen, ATP luminescence, HTS; inhibition, % at 10.9 µM; P. falciparum stage V gametocytes, 24 h; AID 743093, 2013; actives 0.065% (n = 150,000);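 active = inhibition above the mean plus 3 SD of compounds within the control limits, set per campaign, cut at about 38% in these data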
Furin inh: human furin inhibitors, primary screen, biochemical, fluorescence intensity; P09958; purified furin, fluorogenic substrate cleavage; inhibition, % at 20 µM or 30 µM; actives 0.061% (n = 220,000); in the data active = inhibition above about 25%
HSV augment: enhancers of HSV replication in host cells, fold increase, host cell viability. actives 0.005% (n = 220,000). AID 1956, 2009. HSV replication augmentation in cells. maximum fold increase; in the data active = maximum fold increase above about 1.5; tested in PC3 cells
EP2 mod: EP2 receptor modulators, cAMP readout, primary screen, cell-based, HTRF cAMP, PGE2 stimulation. Prostaglandin E2 receptor EP2 subtype (Homo sapiens), P43116. actives 0.83% (n = 260,000). induction, % at 25 µM. EP2-expressing cells, cAMP HTRF FRET, PGE2 co-stimulation;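 active = compounds whose cAMP rise, as percent of the full-agonist control response, exceeds 60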;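 note: rat C6 glioma line stably carrying human EP2 under a CMV promoter; the protocol text gives 20 µM as final concentration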
Each line names hits and unclear results; the compound was inactive in the other large screens; ! = not active in a repeat. Most compounds without a hit are left out; they make up all but 1.4% or so of the library.

Cc1cc2oc(=O)cc(CSc3nc(N)cc(N)n3)c2cc1C(C)C	none (no result: Pf gametocyte)
CN(C)[C@H]1C(=O)C(C(=O)NCN2CCCC2)=C(O)[C@@]2(O)C(=O)C3=C(O)c4c(O)cccc4[C@](C)(O)[C@H]3C[C@H]12	EP2 antag 44 (no result: Pf gametocyte, Furin inh, HSV augment)
CC1(C)CC(=O)C2=C(C1)OC1=C(C(=O)CC(C)(C)C1)C2c1ccc(O)cc1O	EP2 antag 98.2 (no result: Pf gametocyte)
Cc1ccc(S(=O)(=O)NCCNC(=O)c2nonc2N)cc1	none
Cc1cc(C)c2c(SCc3ccc(Cl)cc3Cl)nc(N)nc2n1	EP2 antag 47 (no result: Pf gametocyte, Furin inh, HSV augment)
CN(Cc1cc(C(C)(C)C)cc(Br)c1O)Cc1cc(C(C)(C)C)cc(Br)c1O	EP2 antag 43 (no result: Pf gametocyte, Furin inh, HSV augment)
Cc1ccc(NC(=O)c2ccc(Cl)c(N3C(=O)C=CC3=O)c2)cc1	EP2 antag 125
CCC(CC)NC(=O)c1oc2ccccc2c1COc1ccccc1	none (no result: Pf gametocyte)
c1ccc(C2Nc3ccccc3C3OCCCC23)cc1 (centres undefined)	none (no result: EP2 antag, Furin inh, HSV augment, EP2 mod)
O=C(Nc1ccccn1)c1sc2cc([N+](=O)[O-])ccc2c1Cl	none (no result: EP2 antag, Furin inh, HSV augment, EP2 mod)
CCOC(=O)n1c(=O)n(Cc2ccc(F)cc2)c2ccccc21	none
CCC(=O)NC1=C(Cl)C(=O)C(NC(=O)CC)=C(Cl)C1=O	EP2 antag 117 (no result: Pf gametocyte)
COc1ccccc1OCCOCCOc1ccccc1Cl	Pf gametocyte 51
COc1ccc(C[C@H]2CN3C(=NC[C@@H]3Cc3ccc(O)cc3)N2CCNC(=O)c2ccc(C)c(Br)c2)cc1	none
CC(C)(C)c1cccc(P(=O)(c2ccccc2)c2ccccc2)c1O	EP2 mod 66
c1ccc(Cc2nnc3sc(-c4ccc5c(c4)OCCO5)nn23)cc1	none (no result: Pf gametocyte)
COc1ccc2[nH]c3c(NCCC4=CCCCC4)ncnc3c2c1	EP2 antag 74.5
CC(=O)c1ccc(NC(=S)N(CCCN(C)C)Cc2ccccc2)cc1	EP2 antag 128
c1ccc(CSc2nnc3c4ccccc4c4ccccc4c3n2)cc1	EP2 antag 55! (no result: Pf gametocyte)
c1ccc2c(c1)nnn2-c1ncnc2sc3c(c12)CCCC3	none (no result: Pf gametocyte)
Oc1ccc(Cl)cc1Cc1cc(Cl)cc(Cc2cc(Cl)ccc2O)c1O	EP2 antag 57.7 (no result: Pf gametocyte, Furin inh, HSV augment)
CCc1nc(Cl)c(C#N)c2c1CSC(C)(C)C2	none
CC[C@@]1(O)C(=O)OCc2c1cc1n(c2=O)Cc2cc3c(CN(C)C)c(O)ccc3nc2-1	EP2 antag 58! (no result: Pf gametocyte, Furin inh, HSV augment)
COc1cc(C(=O)Nc2ccc(N3CCN(S(C)(=O)=O)CC3)cc2)cc(OC)c1OC	none (no result: Pf gametocyte, Furin inh, HSV augment)
CCOC(=O)Nc1n[nH]c(NC(=O)OCC)c1[N+](=O)[O-]	none
O=C(Cc1n[nH]c(=O)c2ccccc12)OCC(=O)N(Cc1ccccc1)Cc1ccccc1	EP2 mod 63
O=C(O)CCCCCN1C(=O)C2CCCCC2C1=O (centres undefined)	none
CCN(Cc1ccccc1)Cc1nc(CCc2ccccc2)no1	none
O=C(NCc1c(Cl)cccc1Oc1ccccc1)c1ccccc1	EP2 mod 63
N#C/C(=C\NC(=S)c1ccncc1)c1nc2ccccc2s1	EP2 antag 53 (no result: Pf gametocyte, Furin inh, HSV augment)
Cc1cccc(C)c1N(CC(=O)N1CCN(C)CC1)S(C)(=O)=O	EP2 mod 64 (no result: Pf gametocyte)
C[C@@]1(CO)[C@H](O)CC[C@]2(C)[C@@H]1CC[C@H]1C[C@H]3C[C@]12CC[C@@]3(O)COC(=O)CN	EP2 antag 52 (no result: Pf gametocyte, Furin inh, HSV augment)
O=C(O)c1ccccc1-c1ccccc1C(=O)Nc1ccc2c(c1)[nH]c(=O)c1ccccc12	EP2 antag 46! (no result: Pf gametocyte)
O=C(O)c1ccn2c(C(=O)c3ccc(Cl)cc3)c(-c3ccccc3)cc2c1	EP2 mod 77
CC(=O)OCCCCCCCCCCC[N+]1(C)CCCCC1	none
CC1(C)Cc2c(c(N3CCCC3)nc3sc4c(N5CCOCC5)ncnc4c23)CO1	EP2 mod 72.9 (no result: Pf gametocyte, Furin inh, HSV augment)
Cc1cccc(C(=O)Nc2nnc(C(C)(C)C)s2)c1	none (no result: Pf gametocyte, Furin inh, HSV augment)
c1ccc(C[n+]2cccc(-c3cc4ccccc4[nH]3)c2)cc1	EP2 antag 59 (no result: Pf gametocyte, Furin inh, HSV augment)
O=C(Nc1ccccc1N1CCCCC1)c1ncoc1-c1ccc(F)cc1	EP2 mod 63
Cc1cc(-c2ccccc2)nc2oc3c(c12)NC(=O)CN(c1ccccc1)C3=O	none
O=C(O)CCCCCC[C@H]1C(=O)NC(=O)N1CC[C@@H](O)C1CCCCC1	EP2 mod 100.0 (no result: Pf gametocyte, Furin inh, HSV augment)
Cc1ccc(C(=O)n2c3ccccc3c3ccccc32)cc1	EP2 mod 63.7
COc1cc(C)nc(N2CCC(C(=O)Nc3ccccc3OC)CC2)n1	none (no result: Pf gametocyte, Furin inh, HSV augment)
c1cc2c3c(cccc3c1)NC1(CCC3(CC1)Nc1cccc4cccc(c14)N3)N2	EP2 antag 89 (no result: Pf gametocyte)
COc1ccc(Cn2c(/C=C/c3ccccc3)nc3ccccc32)cc1	none
CCN=C1S/C(=C\c2cn(CC)c3ccccc23)C(=O)N1CC	none
Cc1ccc(C2=Nc3ccc(F)cc3C(c3cccnc3)=NN2)cc1	none (no result: Pf gametocyte, Furin inh, HSV augment)
CCOc1cc(-c2nn3cnnc3s2)cc(OCC)c1OCC	EP2 mod 61 (no result: Pf gametocyte)
C=CCc1cccc2cc(C(=O)Nc3cccc(C(=O)O)c3)c(=O)oc12	EP2 mod 100
C/C(N)=C(/C#N)C(=O)COC(=O)c1ccccc1Cc1ccccc1	EP2 mod 63
OCCN1CCN(CCCN2c3ccccc3Sc3ccc(Cl)cc32)CC1	none (no result: Pf gametocyte)
Cc1cccc(NC(=O)CSc2nc3c(C)ccc(C)c3cc2C#N)c1	none (no result: Pf gametocyte, Furin inh, HSV augment)
CCCCC1C(=O)CC[C@H]2[C@@H]1CC(=O)[C@@H]2C/C=C\CCCC(=O)O (some centres undefined)	EP2 mod 80 (no result: Pf gametocyte)
Cc1cccc(-c2nnc3sc(-c4ccccc4)nn23)c1	none (no result: Pf gametocyte)
CCOC(=O)c1cc2c(ccn2C)n1CC(=O)N(Cc1ccccc1)c1ccccc1	none
COc1cccc2sc(Nc3nc(-c4cc5ccccc5oc4=O)cs3)nc12	none (no result: Pf gametocyte, HSV augment)
CN(C)c1ccc2nc3ccc(=[N+](C)C)cc-3sc2c1	EP2 antag active
CSCCC(=O)N(C)CC1CCN(CCc2cccc(C(F)(F)F)c2)CC1	none (no result: EP2 antag, Furin inh, HSV augment, EP2 mod)
CCc1[nH]nc2c1C(c1ccc(Br)s1)C(C#N)=C(N)O2 (centres undefined)	EP2 antag 44.3
COc1ccc(-c2nn3c(C4CCCCC4)nnc3s2)cc1OC	EP2 mod 61.1
C=CCn1c(SCc2c(C)noc2C)nc2cc(C(=O)O)ccc2c1=O	none
C=CCNc1nc(NCc2ccco2)nc(OCC)n1	none
Cc1ccc(C2(O)CC3CCC(C2)N3C(=O)c2ccncc2)cc1 (centres undefined)	none (no result: Pf gametocyte, Furin inh, HSV augment)
CSc1n[nH]c2nc3c(c(=O)n12)C1(CCCCC1)Cc1ccccc1-3	none
CCOC(=O)c1c(CC(C)C)csc1/N=C/C1C(=O)CC(C)(C)CC1=O	none
N#CC1=C(N)NC(SCc2ccc(Br)cc2)=C(C#N)C12CCCCC2	Furin inh 31 (no result: EP2 antag, Pf gametocyte, HSV augment)
CCSc1nc2c(c(=O)n1Cc1ccccc1)SC(C)C2 (centres undefined)	EP2 mod 62 (no result: Pf gametocyte)
Cc1nsc(N)c1C(=O)O	none
COc1ccc(NC(=O)c2cccs2)cc1	none (no result: Pf gametocyte)
O=C(COc1cc(Cl)ccc1Cl)Nc1nnc(CC(=O)N2CCOCC2)s1	none (no result: Pf gametocyte)
Nc1ccn([C@@H]2O[C@H](CO)[C@@H](O)C2O)c(=O)n1 (some centres undefined)	none (no result: Pf gametocyte, Furin inh, EP2 mod)
